Laboratory results published in PubChem BioAssay AID463173 (ICCB-Longwood Screening Facility, Harvard Medical School, 2010).
Hit rate of the full screen: of about 52,000 compounds, about 4,300 (8.3%) were called active. Rule as the data show it: active = survival mostly below about 52% (no sharp cut-off); inactive = mostly above about 56%. The sample as a whole holds a higher share of actives than the screen did.

What follows are molecules tested on DeltatarO mutant (assay: S. aureus survival, RN4220 and DeltatarO strains – OD600, teichoic acid synthesis inhibitors, primary screen (AID 463173)). Conditions: S. aureus RN4220 wild type/DeltatarO growth, OD600, 18 h, hits give low values, screened at 18.75 µg/mL (by protocol).

Q: Which survival does the source give for Cc1ccccc1Cn1c2ccccc2c2cnn(CC(=O)NC3CCCCCC3)c(=O)c21 here?
A: The survival was 87% (inactive).

Q: With COC(=O)c1ccccc1NC(=O)Cc1noc2ccc(C)cc12 as the molecule, how does the survival read?
A: The survival was 39% (active).

Q: Which survival does the source give for CCCC(=O)N1CCCC(c2nc3c(nnn3Cc3ccccc3)c(=O)[nH]2)C1 (stereo not drawn) here?
A: Its survival is 102% (inactive).

Q: Which survival does the source give for Cc1ccc(C)c(CN2C(=O)c3ccccc3S(=O)c3ccc(C(=O)NCCC4=CCCCC4)cc32)c1 (stereo not drawn) here?
A: The survival was 52% (inactive).

Q: COc1ccc(NS(=O)(=O)c2ccc(-c3cnc(C4CC4)o3)cc2)cc1Cl was tested. Which survival did it give?
A: The survival was 124% (inactive).

Q: With CCOc1ccc2c(c1)c(=O)c(C(=O)c1ccc(CC)cc1)cn2CC(=O)Nc1ccccc1C as the molecule, how does the survival read?
A: Its survival is 70% (inactive).

Q: For Fc1ccc(Br)cc1C1C=C(c2ccc(Br)cc2)Nc2nnnn21 (stereo not drawn), which survival is on record?
A: Its survival is 91% (inactive).

Q: How did the survival turn out when COC(=O)c1ccc(C(=O)Nc2ccc(-c3nc4cc(NC(=O)c5ccc(C(=O)OC)cc5)ccc4o3)cc2)cc1 was run?
A: The survival was 60% (inactive).

Q: Which survival does the source give for CN(C(=O)c1c2c(nc3ccccc13)C(=O)N(C1CCCCC1)C2)c1ccc(F)cc1 here?
A: Its survival is 0% (active).

Q: For CCC1CN(S(=O)(=O)c2cc(-c3cc(C)no3)ccc2OC)c2cc(C)ccc2O1 (stereo not drawn), which survival is on record?
A: Its survival is 109% (inactive).

Q: Which survival does the source give for CCCCN1C(=O)c2[nH]nc(-c3ccccc3O)c2C1c1ccc(OCc2ccccc2)c(OC)c1 (stereo not drawn) here?
A: The survival was 35% (active).

Q: With CCOC(=O)c1c(NC(=O)c2ccc(F)cc2)sc2c1CCC(CC)C2 (stereo not drawn) as the molecule, how does the survival read?
A: Its survival is 9% (active).

Q: Fc1ccc(CNc2nc3c(-c4ccc(F)cc4)nnn3c3ccccc23)cc1 was tested. Which survival did it give?
A: The survival was 105% (inactive).

Q: With FC(F)(F)c1cccc(N2CCN(c3ncnc4c3nc3n4CCCC3)CC2)c1 as the molecule, how does the survival read?
A: Its survival is 95% (inactive).

Q: With Cc1ccc(Cl)cc1Nc1nn2c(=O)c3ccc(C(=O)NC(C)c4ccccc4)cc3nc2s1 (stereo not drawn) as the molecule, how does the survival read?
A: The survival was 105% (inactive).

Q: How did the survival turn out when Clc1ccc(CCNc2nc3cc(Cl)c(Cl)cc3n3cnnc23)cc1 was run?
A: Its survival is 91% (inactive).

Q: COc1ccc(CNC(=O)CCC(=O)N2CC3CCCN3c3ccccc32)cc1 (stereo not drawn) was tested. Which survival did it give?
A: The survival was 71% (inactive).

Q: CCOc1ccc(Sc2cc(C(=O)NCCc3ccccc3)c3ccccc3n2)cc1 was tested. Which survival did it give?
A: Its survival is 73% (inactive).

Q: How did the survival turn out when CCc1ccc(Cn2nnc3c(=O)[nH]c(C4CCCN(C(=O)c5cccc(Cl)c5)C4)nc32)cc1 (stereo not drawn) was run?
A: The survival was 74% (inactive).

Q: How did the survival turn out when COc1ccccc1N1CCN(c2nc3ccc(C)cc3n3nnnc23)CC1 was run?
A: Its survival is 128% (inactive).

Q: For Cc1ccc(-c2csc(=Nc3ccccc3)n2Cc2ccc3c(c2)OCO3)cc1, which survival is on record?
A: The survival was 73% (inactive).

Q: CCCCOc1cccc(C(=O)Nc2cccc3ccc(C)nc23)c1 was tested. Which survival did it give?
A: The survival was 75% (inactive).

Q: For CCc1ccccc1NC(=O)c1ccc(F)c(S(=O)(=O)N2CCN(c3cccc(Cl)c3)CC2)c1, which survival is on record?
A: Its survival is 88% (inactive).

Q: How did the survival turn out when CCSc1ncc(Cl)c(C(=O)N(Cc2ccccc2)c2ccc(OC)cc2)n1 was run?
A: The survival was 100% (inactive).

Q: For CCOCCc1nn2c(=O)cc(COC(=O)c3ccc(NC(=O)c4ccc(F)cc4)cc3)nc2s1, which survival is on record?
A: The survival was 32% (active).

Q: How did the survival turn out when O=C(O)c1ccc(NS(=O)(=O)c2ccc(Cl)c(C(=O)Nc3ccccc3)c2)cc1 was run?
A: The survival was 73% (inactive).

Q: For CCc1ccc(-n2c(CCC(=O)O)ccc2-c2cccs2)cc1, which survival is on record?
A: Its survival is 52% (inactive).

Q: Which survival does the source give for Cc1ccc(N2C(=O)c3n[nH]c(C)c3C2c2ccc(C(C)C)cc2)cc1 (stereo not drawn) here?
A: The survival was 39% (active).

Q: How did the survival turn out when CCOC(=O)c1ccc(CN(Cc2ccc(C)cc2)S(=O)(=O)c2ccc(NC(C)=O)cc2)cc1 was run?
A: The survival was 73% (inactive).

Q: For O=C(CCS(=O)(=O)c1cc2c(cc1Cl)NC(=O)CO2)NCc1ccccc1, which survival is on record?
A: The survival was 106% (inactive).

Q: How did the survival turn out when Fc1ccc(CNc2cc(-c3ccccc3)nc3nncn23)cc1 was run?
A: Its survival is 17% (active).

Q: Which survival does the source give for CCc1ccc(OCC(=O)Nc2ccc(Cl)c(-c3nc4ncccc4o3)c2)cc1 here?
A: Its survival is 47% (inactive).

Q: How did the survival turn out when CCc1ccccc1NC(=O)[C@@H](c1ccccc1)N1Cc2ccccc2C1=O was run?
A: Its survival is 4% (active).

Q: With CCOCCCn1c(SCC(=O)OCC)nc2c(sc3ccccc32)c1=O as the molecule, how does the survival read?
A: The survival was 124% (inactive).

Q: COc1ccccc1CNS(=O)(=O)c1cc(Br)cc2c1N(C(C)=O)C(C)C2 (stereo not drawn) was tested. Which survival did it give?
A: The survival was 53% (inactive).

Q: Which survival does the source give for CCC(CC)c1nnc(NC(=O)CS(=O)(=O)Cc2ccccc2)s1 here?
A: The survival was 70% (inactive).

Q: Which survival does the source give for COc1ccc(C)cc1NC(=O)CSc1nc(=O)n(Cc2ccco2)c2c1CCC2 here?
A: The survival was 116% (inactive).

Q: With CCCN(CCC)CCCNC(=O)c1sc2nc3n(c(=O)c2c1C)CCC3 as the molecule, how does the survival read?
A: The survival was 79% (inactive).

Q: Which survival does the source give for CCN(C(=O)c1ccco1)c1nnc(Cn2nnc3ccccc32)s1 here?
A: Its survival is 91% (inactive).

Q: With CCCSc1ncc(Cl)c(C(=O)NCc2ccc(OC)cc2)n1 as the molecule, how does the survival read?
A: The survival was 52% (inactive).

Q: With Fc1ccc(-c2noc3ncnc(NCc4ccc(Cl)cc4)c23)cc1 as the molecule, how does the survival read?
A: The survival was 84% (inactive).

Q: c1ccc(-c2nc(N3CCCCC3)c3ccccc3n2)cc1 was tested. Which survival did it give?
A: The survival was 96% (inactive).

Q: How did the survival turn out when N=c1n(CCN2CCCCC2)c2ccccc2n1CC(O)COc1ccccc1 (stereo not drawn) was run?
A: The survival was 163% (inactive).

Q: For Cc1cc(C)c2c(=O)cc(C(=O)Nc3sc4c(c3C#N)CCCC4)oc2c1, which survival is on record?
A: Its survival is 12% (active).

Q: For Cc1nc(N2C(=O)c3oc4ccccc4c(=O)c3C2c2cccc(OCCC(C)C)c2)sc1C (stereo not drawn), which survival is on record?
A: Its survival is 59% (inactive).

Q: With Cc1cccc(N2CCN(C(=O)CCc3c(C)nc4ncnn4c3C)CC2)c1C as the molecule, how does the survival read?
A: Its survival is 79% (inactive).

Q: Which survival does the source give for CN(C)c1ccc(CNC(=O)C2COc3ccccc3C2)cc1 (stereo not drawn) here?
A: The survival was 32% (active).

Q: Which survival does the source give for COc1ccc(-c2nc3cc(NC(=O)COc4ccccc4C)ccc3o2)cc1 here?
A: The survival was 60% (inactive).

Q: CCc1ccccc1NC(=O)CCC(=O)N1CC(C)Oc2ccc(C)cc21 (stereo not drawn) was tested. Which survival did it give?
A: Its survival is 62% (inactive).

Q: COc1cccc(C(=O)c2cn(CC(=O)Nc3ccc4c(c3)OCCO4)c3nc(C)ccc3c2=O)c1 was tested. Which survival did it give?
A: Its survival is 68% (inactive).

Q: How did the survival turn out when CC(NC(=O)c1ccc2c(c1)N(Cc1ccc(Cl)cc1)C(=O)c1ccccc1S2=O)c1ccccc1 (stereo not drawn) was run?
A: The survival was 73% (inactive).

Q: Which survival does the source give for COc1ccc(C2C(C(=O)Nc3ccccc3)=C(C)Nc3nc(-c4ccccc4)nn32)cc1OC (stereo not drawn) here?
A: The survival was 85% (inactive).

Q: Which survival does the source give for FC(F)(F)c1cccc(C(c2nnnn2Cc2ccccc2)N(Cc2ccco2)CC2CCCO2)c1 (stereo not drawn) here?
A: The survival was 105% (inactive).

Q: How did the survival turn out when Cc1oc(-c2cccc(Cl)c2)nc1CSCC(=O)NCc1ccccc1Cl was run?
A: The survival was 0% (active).

Q: For CCC(c1nnnn1CCOC)N(Cc1cc2ccc(OC)cc2[nH]c1=O)C1CCCC1 (stereo not drawn), which survival is on record?
A: The survival was 92% (inactive).

Q: How did the survival turn out when O=c1[nH]ncc(NCCc2ccccc2)c1Cl was run?
A: The survival was 101% (inactive).

Q: Which survival does the source give for COc1ccc(OC)c(S(=O)(=O)N2CCC(n3c(C)nc4cccnc43)CC2)c1 here?
A: The survival was 73% (inactive).

Q: With Cc1cc(C)cc(OCC(=O)Nc2ccc(-c3nc4ccccc4o3)cc2)c1 as the molecule, how does the survival read?
A: The survival was 51% (inactive).

Q: For CN(Cc1ccccc1)C(=O)CSc1nc2ccccc2n1Cc1ccccc1F, which survival is on record?
A: Its survival is 86% (inactive).

Q: For CCOC(=O)c1c(NC(=O)c2ccccc2OCC)sc2c1CCC(CC)C2 (stereo not drawn), which survival is on record?
A: The survival was -2% (active).

Q: For COc1ccc(S(=O)(=O)NCCc2sc3nc(-c4ccc(C)cc4)nn3c2C)cc1F, which survival is on record?
A: Its survival is 72% (inactive).

Q: Which survival does the source give for Cc1ccc(NC(=O)c2oc3ccc(S(=O)(=O)N(C)C4CCCCC4)cc3c2C)cc1Cl here?
A: Its survival is 95% (inactive).

Q: CCOC(=O)c1c(C)oc2nc(C)nc(NCCc3ccc(SC)cc3)c12 was tested. Which survival did it give?
A: The survival was 83% (inactive).
